Results taken from article PMC8222333, “AsCas12a ultra nuclease facilitates the rapid generation of therapeutic cell medicines”.

B1: AACG (dsDNA)
DNA 1: GCTATCTAGTGCTCAGTACGCACTGAACGAGGAAACTTCTGGCAGGACCAGGTCATGAGATCGGAAGAGCACACGTCTGAACTCCAGTCA
DNA 2: TGACTGGAGTTCAGACGTGTGCTCTTCCGATCTCATGACCTGGTCCTGCCAGAAGTTTCCTCGTTCAGTGCGTACTGAGCACTAGATAGC
RNA: AAUUUCUACUCUUGUAGAUAGGAAACUUCUGGCAGGACC
B2: ACAG (dsDNA)
DNA 1: GCTATCTAGTGCTCAGTACGCACTGACAGAGGAAACTTCTGGCAGGACCAGGTCATGAGATCGGAAGAGCACACGTCTGAACTCCAGTCA
DNA 2: TGACTGGAGTTCAGACGTGTGCTCTTCCGATCTCATGACCTGGTCCTGCCAGAAGTTTCCTCTGTCAGTGCGTACTGAGCACTAGATAGC
RNA: AAUUUCUACUCUUGUAGAUAGGAAACUUCUGGCAGGACC
B3: ACGG (dsDNA)
DNA 1: GCTATCTAGTGCTCAGTACGCACTGACGGAGGAAACTTCTGGCAGGACCAGGTCATGAGATCGGAAGAGCACACGTCTGAACTCCAGTCA
DNA 2: TGACTGGAGTTCAGACGTGTGCTCTTCCGATCTCATGACCTGGTCCTGCCAGAAGTTTCCTCCGTCAGTGCGTACTGAGCACTAGATAGC
RNA: AAUUUCUACUCUUGUAGAUAGGAAACUUCUGGCAGGACC
B4: AGCA (dsDNA)
DNA 1: GCTATCTAGTGCTCAGTACGCACTGAGCAAGGAAACTTCTGGCAGGACCAGGTCATGAGATCGGAAGAGCACACGTCTGAACTCCAGTCA
DNA 2: TGACTGGAGTTCAGACGTGTGCTCTTCCGATCTCATGACCTGGTCCTGCCAGAAGTTTCCTTGCTCAGTGCGTACTGAGCACTAGATAGC
RNA: AAUUUCUACUCUUGUAGAUAGGAAACUUCUGGCAGGACC
B5: ACGA (dsDNA)
DNA 1: GCTATCTAGTGCTCAGTACGCACTGACGAAGGAAACTTCTGGCAGGACCAGGTCATGAGATCGGAAGAGCACACGTCTGAACTCCAGTCA
DNA 2: TGACTGGAGTTCAGACGTGTGCTCTTCCGATCTCATGACCTGGTCCTGCCAGAAGTTTCCTTCGTCAGTGCGTACTGAGCACTAGATAGC
RNA: AAUUUCUACUCUUGUAGAUAGGAAACUUCUGGCAGGACC
B6: ACAA (dsDNA)
DNA 1: GCTATCTAGTGCTCAGTACGCACTGACAAAGGAAACTTCTGGCAGGACCAGGTCATGAGATCGGAAGAGCACACGTCTGAACTCCAGTCA
DNA 2: TGACTGGAGTTCAGACGTGTGCTCTTCCGATCTCATGACCTGGTCCTGCCAGAAGTTTCCTTTGTCAGTGCGTACTGAGCACTAGATAGC
RNA: AAUUUCUACUCUUGUAGAUAGGAAACUUCUGGCAGGACC
B7: ACGT (dsDNA)
DNA 1: GCTATCTAGTGCTCAGTACGCACTGACGTAGGAAACTTCTGGCAGGACCAGGTCATGAGATCGGAAGAGCACACGTCTGAACTCCAGTCA
DNA 2: TGACTGGAGTTCAGACGTGTGCTCTTCCGATCTCATGACCTGGTCCTGCCAGAAGTTTCCTACGTCAGTGCGTACTGAGCACTAGATAGC
RNA: AAUUUCUACUCUUGUAGAUAGGAAACUUCUGGCAGGACC
B8: ACCC (dsDNA)
DNA 1: GCTATCTAGTGCTCAGTACGCACTGACCCAGGAAACTTCTGGCAGGACCAGGTCATGAGATCGGAAGAGCACACGTCTGAACTCCAGTCA
DNA 2: TGACTGGAGTTCAGACGTGTGCTCTTCCGATCTCATGACCTGGTCCTGCCAGAAGTTTCCTGGGTCAGTGCGTACTGAGCACTAGATAGC
RNA: AAUUUCUACUCUUGUAGAUAGGAAACUUCUGGCAGGACC
B9: AAGT (dsDNA)
DNA 1: GCTATCTAGTGCTCAGTACGCACTGAAGTAGGAAACTTCTGGCAGGACCAGGTCATGAGATCGGAAGAGCACACGTCTGAACTCCAGTCA
DNA 2: TGACTGGAGTTCAGACGTGTGCTCTTCCGATCTCATGACCTGGTCCTGCCAGAAGTTTCCTACTTCAGTGCGTACTGAGCACTAGATAGC
RNA: AAUUUCUACUCUUGUAGAUAGGAAACUUCUGGCAGGACC
B10: AGAG (dsDNA)
DNA 1: GCTATCTAGTGCTCAGTACGCACTGAGAGAGGAAACTTCTGGCAGGACCAGGTCATGAGATCGGAAGAGCACACGTCTGAACTCCAGTCA
DNA 2: TGACTGGAGTTCAGACGTGTGCTCTTCCGATCTCATGACCTGGTCCTGCCAGAAGTTTCCTCTCTCAGTGCGTACTGAGCACTAGATAGC
RNA: AAUUUCUACUCUUGUAGAUAGGAAACUUCUGGCAGGACC
B11: AACT (dsDNA)
DNA 1: GCTATCTAGTGCTCAGTACGCACTGAACTAGGAAACTTCTGGCAGGACCAGGTCATGAGATCGGAAGAGCACACGTCTGAACTCCAGTCA
DNA 2: TGACTGGAGTTCAGACGTGTGCTCTTCCGATCTCATGACCTGGTCCTGCCAGAAGTTTCCTAGTTCAGTGCGTACTGAGCACTAGATAGC
RNA: AAUUUCUACUCUUGUAGAUAGGAAACUUCUGGCAGGACC
B12: AAGG (dsDNA)
DNA 1: GCTATCTAGTGCTCAGTACGCACTGAAGGAGGAAACTTCTGGCAGGACCAGGTCATGAGATCGGAAGAGCACACGTCTGAACTCCAGTCA
DNA 2: TGACTGGAGTTCAGACGTGTGCTCTTCCGATCTCATGACCTGGTCCTGCCAGAAGTTTCCTCCTTCAGTGCGTACTGAGCACTAGATAGC
RNA: AAUUUCUACUCUUGUAGAUAGGAAACUUCUGGCAGGACC
B13: AGAC (dsDNA)
DNA 1: GCTATCTAGTGCTCAGTACGCACTGAGACAGGAAACTTCTGGCAGGACCAGGTCATGAGATCGGAAGAGCACACGTCTGAACTCCAGTCA
DNA 2: TGACTGGAGTTCAGACGTGTGCTCTTCCGATCTCATGACCTGGTCCTGCCAGAAGTTTCCTGTCTCAGTGCGTACTGAGCACTAGATAGC
RNA: AAUUUCUACUCUUGUAGAUAGGAAACUUCUGGCAGGACC
B14: AAGA (dsDNA)
DNA 1: GCTATCTAGTGCTCAGTACGCACTGAAGAAGGAAACTTCTGGCAGGACCAGGTCATGAGATCGGAAGAGCACACGTCTGAACTCCAGTCA
DNA 2: TGACTGGAGTTCAGACGTGTGCTCTTCCGATCTCATGACCTGGTCCTGCCAGAAGTTTCCTTCTTCAGTGCGTACTGAGCACTAGATAGC
RNA: AAUUUCUACUCUUGUAGAUAGGAAACUUCUGGCAGGACC
B15: ACAC (dsDNA)
DNA 1: GCTATCTAGTGCTCAGTACGCACTGACACAGGAAACTTCTGGCAGGACCAGGTCATGAGATCGGAAGAGCACACGTCTGAACTCCAGTCA
DNA 2: TGACTGGAGTTCAGACGTGTGCTCTTCCGATCTCATGACCTGGTCCTGCCAGAAGTTTCCTGTGTCAGTGCGTACTGAGCACTAGATAGC
RNA: AAUUUCUACUCUUGUAGAUAGGAAACUUCUGGCAGGACC
B16: AGAT (dsDNA)
DNA 1: GCTATCTAGTGCTCAGTACGCACTGAGATAGGAAACTTCTGGCAGGACCAGGTCATGAGATCGGAAGAGCACACGTCTGAACTCCAGTCA
DNA 2: TGACTGGAGTTCAGACGTGTGCTCTTCCGATCTCATGACCTGGTCCTGCCAGAAGTTTCCTATCTCAGTGCGTACTGAGCACTAGATAGC
RNA: AAUUUCUACUCUUGUAGAUAGGAAACUUCUGGCAGGACC
B17: ACCG (dsDNA)
DNA 1: GCTATCTAGTGCTCAGTACGCACTGACCGAGGAAACTTCTGGCAGGACCAGGTCATGAGATCGGAAGAGCACACGTCTGAACTCCAGTCA
DNA 2: TGACTGGAGTTCAGACGTGTGCTCTTCCGATCTCATGACCTGGTCCTGCCAGAAGTTTCCTCGGTCAGTGCGTACTGAGCACTAGATAGC
RNA: AAUUUCUACUCUUGUAGAUAGGAAACUUCUGGCAGGACC
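Also: relative affinity from the bound to unbound sequence frequency ratio in Spec-seq.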

These binders were tested against dAsCas12a S542R (Acidaminococcus sp., UniProt U2UMQ6 1-1307, S542R;D908A;E993A;D1235A) (assay: Spec-seq (native PAGE EMSA with sequencing of bound and unbound); 25 mM Tris-HCl pH 7.4, 150 mM KCl, 5 mM MgCl2, 10% glycerol, 1 mM DTT, 40 ng/uL salmon sperm DNA; 400 nM Cas12a, 480 nM crRNA, 50 nM library, 37 C 1 h; native PAGE at room temperature; high values mean tight binding). Settings: protein: recombinant.
With B1 the binding signal was -8.29 lnKA.
B2 showed a binding signal of -8.64 lnKA.
B3 was tested, and the binding signal was -8.37 lnKA.
B4 gave a binding signal of -8.4 lnKA.
B5 showed a binding signal of -8.68 lnKA.
B6 gave a binding signal of -8.6 lnKA.
B7 was tested, and the binding signal was -8.74 lnKA.
B8 gave a binding signal of -5.2 lnKA.
B9 was tested, and the binding signal was -8.46 lnKA.
B10 showed a binding signal of -8.48 lnKA.
Binder B11 has a binding signal of -8.54 lnKA.
B12 gave a binding signal of -8.67 lnKA.
B13 was tested, and the binding signal was -8.52 lnKA.
For B14, the binding signal was -8.52 lnKA.
For B15, the binding signal was -8.48 lnKA.
B16 showed a binding signal of -8.54 lnKA.
In the case of B17, the binding signal is reported as -6.71 lnKA.

The binders below were run against d-enCas12a (Acidaminococcus sp., UniProt U2UMQ6 1-1307, E174R;S542R;K548R;D908A;E993A;D1235A) in the same assay as above. Settings: protein: recombinant.
In the case of B1, the binding signal is reported as -4.8 lnKA.
B2 showed a binding signal of -5.79 lnKA.
B3 showed a binding signal of -6.05 lnKA.
Binder B4 has a binding signal of -3.23 lnKA.
B5 gave a binding signal of -5.84 lnKA.
B6 showed a binding signal of -5.98 lnKA.
B7 gave a binding signal of -5.85 lnKA.
B8 gave a binding signal of -2.44 lnKA.
In the case of B9, the binding signal is reported as -5.71 lnKA.
Work on B10 yielded a binding signal of -5.79 lnKA.
Binder B11 has a binding signal of -4.69 lnKA.
In the case of B12, the binding signal is reported as -5.8 lnKA.
B13 was tested, and the binding signal was -5.69 lnKA.
For B14, the binding signal was -5.74 lnKA.
B15 was tested, and the binding signal was -5.72 lnKA.
Binder B16 has a binding signal of -5.75 lnKA.
For B17, the binding signal was -4.92 lnKA.

Each binder was assayed against d-enCas12a-Ultra (Acidaminococcus sp., UniProt U2UMQ6 1-1307, E174R;S542R;K548R;M537R;F870L;D908A;E993A;D1235A) in the same assay as above. Settings: protein: recombinant.
With B1 the binding signal was -2.04 lnKA.
In the case of B2, the binding signal is reported as -3.45 lnKA.
In the case of B3, the binding signal is reported as -3.43 lnKA.
Binder B4 has a binding signal of -0.786 lnKA.
B5 gave a binding signal of -3.39 lnKA.
B6 showed a binding signal of -3.44 lnKA.
In the case of B7, the binding signal is reported as -3.49 lnKA.
B8 was tested, and the binding signal was -0.482 lnKA.
In the case of B9, the binding signal is reported as -3.41 lnKA.
B10 was tested, and the binding signal was -3.32 lnKA.
In the case of B11, the binding signal is reported as -1.81 lnKA.
Work on B12 yielded a binding signal of -3.49 lnKA.
Work on B13 yielded a binding signal of -3.24 lnKA.
B14 showed a binding signal of -3.38 lnKA.
B15 was tested, and the binding signal was -3.38 lnKA.
B16 showed a binding signal of -3.47 lnKA.
B17 gave a binding signal of -1.45 lnKA.
